Screening results from PubChem BioAssay.
TIM10 inh: growth inhibitors of isogenic TIM10 control yeast, primary screen, counter-screen for tim10-1 yeast inhibitor project, luminescence, uHTS | S. cerevisiae TIM10 strain growth, BacTiter-Glo luminescence, 24 h | inhibition, % at 10 µM | 1.4% of 330,000 active;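 active = inhibition of 40% or more at the single tested concentration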;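 also: wild-type TIM10 isogenic control strain grown at permissive 25 °C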
tim10-1 inh: growth inhibitors of tim10-1 mutant yeast, primary screen, luminescence, uHTS | S. cerevisiae tim10-1 ts strain growth, BacTiter-Glo, 24 h | inhibition, % at 20 µM | 2.2% of 330,000 active;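 active = inhibition of at least 40%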;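 also: mutant grown at 25 °C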
NALP3 yeast inh: NALP3 inflammasome inhibitors in reconstituted yeast, primary screen, luminescence, uHTS; Yeast reconstituted NLRP3/ASC/caspase-1, beta-gal luminescence, 24 h; inhibition, % at 10 µM; 0.39% of 330,000 active;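 active = inhibition of 50% or more; inactive = inhibition below 50%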
PfHsp90 yeast 2: growth inhibition of PfHsp90-expressing yeast, primary screen, antimalarial PfHsp90 inhibitor project, S. cerevisiae, BacTiter-Glo luminescence, single point, set 2; BacTiter-Glo ATP, 48 h; yeast lacking PDR1 and PDR3 efflux regulators; inhibition, % at 9.4 µM; 0.32% of 310,000 active;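 active = every replicate shows inhibition above about 80%, whatever the replicate mean, limit read from the data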
tim23-1 inh: growth inhibitors of tim23-1 mutant yeast, primary screen, luminescence, uHTS; 1.3% of 330,000 active; S. cerevisiae tim23-1 growth, BacTiter-Glo luminescence, 24 h; inhibition, % at 20 µM;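 active = growth inhibition of the mutant yeast at or above 50%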;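 also: temperature-sensitive mutant grown at 25 °C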
SKKanGAS inh: S. pyogenes SKKanGAS growth inhibitors in kanamycin, primary screen, streptokinase expression inhibitor project, SKKanGAS strain, BacTiter-Glo luminescence; 6 h; 1.3% of 300,000 active; inhibition, % at 7.5 µM;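 active = mean replicate score, as percent of positive control median, at least 50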;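 also: strain carries kanamycin resistance gene driven by streptokinase promoter and grows in 40 µg/ml kanamycin; loss of luminescence reflects streptokinase promoter inhibition or plain growth inhibition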
tim23-1 conf: tim23-1 mutant yeast growth inhibitors, confirmation, luminescence, single concentration; 83% of 4,400 active; inhibition, % at 20 µM; S. cerevisiae tim23-1 growth, BacTiter-Glo luminescence, 24 h; shares compounds with tim23-1 inh;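 active = inhibition above about 39% in either of two replicate wells at 20 µM, limit read from the data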;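 also: temperature-sensitive tim23-1 mutant grown at 25 °C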
Numbers stand for hits; i = inactive; nt = not tested or not shown. A selection: hits, their analogues and other compounds. The true share with any hit is near 4.6%.

SMILES	TIM10 inh	tim10-1 inh	NALP3 yeast inh	PfHsp90 yeast 2	tim23-1 inh	SKKanGAS inh	tim23-1 conf
OCCCNc1cc(-c2ccccc2)nc2cc(-c3ccc(F)cc3)nn12	i	i	i	i	51	i	55
CC(C)CNC(=O)c1ccc(Cl)c(Cl)c1	i	i	i	i	i	i	nt
CCSc1nnc(NC(=O)c2nn(C(C)C)c(=O)c3ccccc23)s1	i	i	i	i	57	i	37
O=C(O)CN1C(=O)/C(=C\c2cc(Br)ccc2OCc2ccc(Cl)cc2Cl)SC1=S	i	i	i	i	53	105	56
NS(=O)(=O)c1ccc(N2N=C(c3ccccc3)CC2c2cccc(Cl)c2)cc1 (stereo unspecified)	i	i	nt	i	52.6	nt	i
CC1Cc2cc(S(=O)(=O)N3CCN(c4ccccc4F)CC3)ccc2N1C(=O)C1CC1 (stereo unspecified)	i	i	i	i	i	i	nt
Nc1ccc(N=Nc2ccccc2O)c(N)c1	i	i	i	nt	55	i	46
CCCCn1c(N)c(N(CC(C)C)C(=O)CSC(C)C(=O)Nc2cc(C)on2)c(=O)[nH]c1=O (stereo unspecified)	i	i	i	i	i	i	nt
COc1ccccc1[C@H]1C(c2cccc(Cl)c2)=NN(c2ccccc2)[C@@H]1CO	i	i	nt	i	56	nt	40
O=C(NC(=S)NCCc1ccccc1)c1ccccc1F	i	i	i	i	51	i	44
CCN(CC)c1ccc(/C=N/NC(=O)OC)c(O)c1	i	i	i	i	59	i	i
CCCCC(=O)NC(c1ccc(C(C)C)cc1)c1ccc2cccnc2c1O (stereo unspecified)	i	i	i	90	58	88	59
COCCNc1c2c(nc3c(-c4ccccc4)c(C)nn13)CCCC2	i	i	i	i	50.4	i	i
COc1cc2c(cc1OC)C(C)N(C(=S)NC(=O)c1ccccc1)CC2 (stereo unspecified)	i	i	i	i	i	i	nt
Cc1nn2c(N3CCN(C)CC3)cc(C(C)(C)C)nc2c1-c1ccccc1	i	i	i	i	i	i	nt
Nc1ccc(/C=C/C(=O)c2cccs2)cc1	i	i	i	i	56	i	80
Cn1cccc1/C=N/n1c(-c2ccccc2)n[nH]c1=S	i	i	i	i	i	i	nt
O=C(C(=O)N1CCN(c2cccc(Cl)c2)CC1)c1c[nH]c2ccccc12	i	i	i	i	i	i	nt
CSC1=N/C(=C\c2ccccc2F)C(=O)S1	i	i	i	i	52	i	51
Cc1c(Cl)cccc1NC(=S)NCCc1ccc(Cl)cc1	i	i	i	i	i	i	nt
C=C(C)CNC(=S)NN=C1c2ccccc2-c2ccccc21	i	i	i	nt	i	i	nt
COC(=O)CSc1nc2ccccc2o1	i	i	i	i	i	i	nt
Cc1cccc(C2=NN(c3ccc(Br)cc3)[C@@H](C(=O)N3CCOC3=O)[C@@H]2c2ccc(F)cc2)c1	i	i	i	i	i	i	nt
Cc1ccc(-c2noc(CN3CCCCC3)n2)cc1	i	i	i	i	i	i	nt
Cc1ccc(S(=O)(=O)/N=C(/NC(=S)Nc2cccc(C)c2)c2ccccc2)cc1	i	i	i	i	i	i	nt
SMILES	TIM10 inh	tim10-1 inh	NALP3 yeast inh	PfHsp90 yeast 2	tim23-1 inh	SKKanGAS inh	tim23-1 conf
COc1ccc(CCNC(=S)Nc2cccc(C)c2C)cc1	i	i	i	nt	50	i	i
CCCc1nc2sc3ccccc3c(=O)c2c(=O)n1Cc1ccc(OC)cc1	i	i	i	nt	52	i	45
Cc1csc2nc(O)c(C(=O)NC3CCCCC3C)c(=O)n12 (stereo unspecified)	i	i	i	nt	67	i	44
Cc1ccc(CNC(=O)c2ccc(NC(=O)C3=CSCCO3)cc2)cc1	i	i	i	i	i	i	nt
Cc1ccc(C(=O)NC(=S)NCc2ccccc2)cc1	i	i	i	i	52	i	42
CCN(CC)c1ccc2c(C)c(Cl)c(=O)oc2c1	i	i	i	i	50.3	i	52.8
COc1cc(S(=O)(=O)n2nnc3ccccc32)c(OC)cc1Cl	i	i	i	i	61	i	56
O=S(=O)(c1cccc(Cl)c1)N1CCN(S(=O)(=O)c2ccc3c(c2)OCCO3)CC1	i	i	i	i	i	nt	nt
Cc1ccc(NC(=O)c2ccccc2Br)cc1S(=O)(=O)N(C)C	i	i	i	i	i	i	nt
CC(C)Cn1c(-c2ccco2)nc2c(c(=O)c3ccccc3n2C)c1=O	i	i	i	nt	50.1	i	i
CCc1noc(C)c1C(=O)NNC(=O)c1cc(OC)cc(OC)c1	i	i	i	i	i	nt	nt
Cc1[nH]n(-c2ccccc2)c(=O)c1/C=C1\C=NN=C1c1ccccc1	i	i	i	i	62	i	55
COc1ccc(-c2nc3ccccc3c(=O)n2CCOc2c(C)cccc2C)cc1	i	i	i	i	i	i	nt
O/N=C(/CCc1ccccc1)c1ccc2c(c1)OCCO2	i	i	i	i	i	i	nt
O=C(c1cc(Br)c(Br)s1)N1CCc2ccccc2C1	i	i	i	i	52	nt	53
CCC(C)c1ccc(NC(=O)C2CC3CCC2C3)cc1 (stereo unspecified)	i	i	i	i	52	i	51
CCN(CC)c1ccc(C(=O)Nc2cccc(F)c2)cc1	i	i	i	i	64.9	i	73.3
CC(C)(C)C(=O)C(Cl)C(=O)Nc1ccccc1 (stereo unspecified)	i	i	i	107	70	i	i
COC(=O)Nc1ccc2c(c1)Nc1ccccc1CC2	i	i	i	i	66	i	42
CCCCCn1c(-c2ccco2)nc2nc3ccccc3nc21	i	i	i	i	i	i	nt
C[C@@]12C(=O)Nc3ccc(F)cc3C(=O)N1[C@H]1c3cc(Cl)ccc3OC[C@@H]1[C@@H]2c1ccccc1	i	i	i	i	54.2	nt	53.5
COc1ccc(Cn2c(C(C)C)nc3sc4ccccc4c(=O)c3c2=O)cc1	i	i	i	i	62	i	55
Clc1cccc(-c2ccc3ncnc(NCc4cccs4)c3c2)c1	i	i	i	i	50.8	nt	40.2
